# Measured values published in PubChem BioAssay (NCI).
# The panel holds about 79,000 compounds, 15% with a hit somewhere; the sample as a whole holds those more often. A number with no mark means an inactive call. Active and inactive are the calls of the source. Rule as the data show it: active = growth inhibition above about 70%; inactive = the rest.
# Assays:
# [1] = NCI Yeast Anticancer Drug Screen. Data for the wt1 strain (AID 149);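 also: 0% = growth of vehicle-treated wt1 cultures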; details: S. cerevisiae wt1 strain (SPY 50644) growth inhibition, hits give high values
# Summary of the method: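 Yeast wt1 strain exposed to compounds; growth inhibition measured relative to vehicle-treated controls.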
# [2] = NCI Yeast Anticancer Drug Screen. Data for the rad50EPP+ strain (AID 151);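 also: 0% = growth of vehicle-treated control cultures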; details: S. cerevisiae rad50 mutant strain, hits give high values
# Summary of the method: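 One strain with a rad50 alteration (rad50EPP+) was compound-treated, its growth then compared to that of vehicle controls.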
# [3] = NCI Yeast Anticancer Drug Screen. Data for the mgt1 strain (AID 153); details: S. cerevisiae mgt1 mutant growth inhibition, hits give high values
# Summary of the method: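 After exposure of the mgt1 yeast mutant to compound, growth was measured and reported as inhibition compared with vehicle controls.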
# [4] = NCI Yeast Anticancer Drug Screen. Data for the rad50 strain (AID 155);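 also: 0% = growth of vehicle-only cultures of the same strain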; details: S. cerevisiae rad50 strain growth inhibition, hits give high values
# Summary of the method: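 Yeast carrying a defined DNA repair defect were exposed to test compounds, and growth was compared with vehicle-treated controls to give percent inhibition.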
# [5] = NCI Yeast Anticancer Drug Screen. Data for the mec2-1 strain (AID 157); details: S. cerevisiae mec2-1 strain, hits give high values
# Summary of the method: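 Test agents were screened against the mec2-1 yeast strain, with defined DNA repair or cell cycle alteration. Growth was scored as inhibition against vehicle-only controls.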
# [6] = NCI Yeast Anticancer Drug Screen. Data for the sgs1 mgt1 strain (AID 161);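 also: 0% = growth of cultures given vehicle only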; details: S. cerevisiae sgs1 mgt1 strain, hits give high values
# Summary of the method: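 Inhibition of yeast growth, normalised to vehicle-treated controls, is reported for a strain bearing genetic alterations in DNA damage repair.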
# [7] = NCI Yeast Anticancer Drug Screen. Data for the CLN2oe strain (AID 163);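 also: 0% = growth of vehicle-only control cultures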; details: S. cerevisiae CLN2oe strain, hits give high values
# Summary of the method: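 Here, growth inhibition in a cell-cycle-altered yeast strain after compound exposure was quantified against vehicle control growth.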
# [8] = NCI Yeast Anticancer Drug Screen. Data for the cln2 rad14 strain (AID 165);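 also: 0% = growth equal to vehicle treated cultures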; details: S. cerevisiae cln2 rad14 strain, hits give high values
# Summary of the method: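 Growth of compound-exposed yeast (cln2 rad14 genotype) measured and expressed as inhibition relative to vehicle.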
# [9] = NCI Yeast Anticancer Drug Screen. Data for the bub3 strain (AID 167); details: S. cerevisiae bub3 mutant strain, hits give high values
# Summary of the method: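 Compounds were applied to a genetically altered yeast strain carrying a cell-cycle control defect. Growth inhibition was scored against vehicle-treated controls.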
# [10] = NCI Yeast Anticancer Drug Screen. Data for the wt2 strain (AID 169);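 also: 0% = growth of vehicle-treated yeast cultures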; details: S. cerevisiae wt2 strain growth inhibition, hits give high values
# Summary of the method: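 Genetically defined yeast strains from a DNA-repair/cell-cycle panel were used. Compound-exposed yeast growth was measured, and the inhibition was calculated relative to vehicle treatment.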
# [11] = NCI Yeast Anticancer Drug Screen. Data for the mlh1 strain (AID 171);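 also: 0% = growth of vehicle-treated control cultures of the same strain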; details: S. cerevisiae mlh1 strain growth inhibition, hits give high values
# Summary of the method: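 Here the genetically defined yeast mutant is grown with each compound, and the extent to which its growth falls below that of vehicle-exposed cells is reported.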
# [12] = NCI Yeast Anticancer Drug Screen. Data for the sgs1 strain (AID 173);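 also: 0% = growth of vehicle-only control cultures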; details: S. cerevisiae sgs1 mutant, hits give high values
# Summary of the method: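 Relative growth inhibition, referenced to vehicle, was determined in a yeast strain with a defined alteration affecting DNA damage repair or cell cycle control after compound exposure.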
# [13] = NCI Yeast Anticancer Drug Screen. Data for the mlh1 rad18 strain (AID 175); details: S. cerevisiae mlh1 rad18 strain growth inhibition, hits give high values
# Summary of the method: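 In this whole-cell yeast screen, a strain with altered DNA damage repair is challenged with compound, and its growth is measured against matched vehicle-treated controls.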
# [14] = NCI Yeast Anticancer Drug Screen. Data for the rad18 strain (AID 177); details: S. cerevisiae rad18 mutant growth inhibition, hits give high values
# Summary of the method: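 Screen uses a yeast strain with a defined lesion in DNA damage repair; compound effect is read as loss of growth compared to untreated vehicle cultures.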
# [15] = NCI Yeast Anticancer Drug Screen. Data for the rad14 strain (AID 159);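 also: 0% = growth of vehicle-treated control cultures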; details: S. cerevisiae rad14 strain growth inhibition, hits give high values
# Summary of the method: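 Yeast cells carrying a defined DNA-repair defect were exposed to compounds, and growth inhibition was calculated relative to vehicle-treated control cultures.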
# [16] = at 5.0 µM (retest, dose inferred, filed as 0.5)
# [17] = at 50.0 µM (retest, dose inferred, filed as 5.0)
smiles,measurement,setting,value
Cc1c2ccncc2c(C)c2c1oc1ccccc12,growth inhibition,[1]; at 1.2 µM,1%
same,growth inhibition,[1]; at 3.7 µM,2%
same,growth inhibition,[1]; at 11.0 µM,10%
same,growth inhibition,[1]; at 33.0 µM,89% (active)
same,growth inhibition,[1]; at 100.0 µM,97% (active)
same,growth inhibition,[2]; at 1.2 µM,52%
same,growth inhibition,[2]; at 3.7 µM,82% (active)
same,growth inhibition,[2]; at 11.0 µM,84% (active)
same,growth inhibition,[2]; at 33.0 µM,98% (active)
same,growth inhibition,[2]; at 100.0 µM,97% (active)
same,growth inhibition,[3]; at 1.2 µM,-1%
same,growth inhibition,[3]; at 3.7 µM,6%
same,growth inhibition,[3]; at 11.0 µM,10%
same,growth inhibition,[3]; at 33.0 µM,61%
same,growth inhibition,[3]; at 100.0 µM,98% (active)
same,growth inhibition,[4]; at 1.2 µM,53%
same,growth inhibition,[4]; at 3.7 µM,87% (active)
same,growth inhibition,[4]; [16],92% (active)
same,growth inhibition,[4]; at 11.0 µM,94% (active)
same,growth inhibition,[4]; at 33.0 µM,97% (active)
same,growth inhibition,[4]; [17],88% (active)
same,growth inhibition,[4]; at 50.0 µM,39.2%
same,growth inhibition,[4]; at 100.0 µM,95% (active)
same,growth inhibition,[5]; at 1.2 µM,5%
same,growth inhibition,[5]; at 3.7 µM,13%
same,growth inhibition,[5]; [16],29%
same,growth inhibition,[5]; at 11.0 µM,17%
same,growth inhibition,[5]; at 33.0 µM,80% (active)
same,growth inhibition,[5]; [17],93% (active)
same,growth inhibition,[5]; at 50.0 µM,51%
same,growth inhibition,[5]; at 100.0 µM,98% (active)
same,growth inhibition,[6]; [16],4%
same,growth inhibition,[6]; [17],93% (active)
same,growth inhibition,[6]; at 50.0 µM,44.8%
same,growth inhibition,[7]; at 1.2 µM,12%
same,growth inhibition,[7]; at 3.7 µM,30%
same,growth inhibition,[7]; at 11.0 µM,53%
same,growth inhibition,[7]; at 33.0 µM,89% (active)
same,growth inhibition,[7]; at 100.0 µM,97% (active)
same,growth inhibition,[8]; [16],31%
same,growth inhibition,[8]; [17],93% (active)
same,growth inhibition,[8]; at 50.0 µM,94.2% (active)
same,growth inhibition,[9]; at 1.2 µM,19%
same,growth inhibition,[9]; at 3.7 µM,24%
same,growth inhibition,[9]; [16],27%
same,growth inhibition,[9]; at 11.0 µM,40%
same,growth inhibition,[9]; at 33.0 µM,88% (active)
same,growth inhibition,[9]; [17],94% (active)
same,growth inhibition,[9]; at 50.0 µM,96.4% (active)
same,growth inhibition,[9]; at 100.0 µM,98% (active)
same,growth inhibition,[10]; at 1.2 µM,7%
same,growth inhibition,[10]; at 3.7 µM,17%
same,growth inhibition,[10]; at 11.0 µM,57%
same,growth inhibition,[10]; at 33.0 µM,94% (active)
same,growth inhibition,[10]; at 100.0 µM,98% (active)
same,growth inhibition,[11]; at 1.2 µM,1%
same,growth inhibition,[11]; at 3.7 µM,16%
same,growth inhibition,[11]; at 11.0 µM,8%
same,growth inhibition,[11]; at 33.0 µM,87% (active)
same,growth inhibition,[11]; at 100.0 µM,98% (active)
same,growth inhibition,[12]; at 1.2 µM,-5%
same,growth inhibition,[12]; at 3.7 µM,-6%
same,growth inhibition,[12]; at 11.0 µM,16%
same,growth inhibition,[12]; at 33.0 µM,93% (active)
same,growth inhibition,[12]; at 100.0 µM,95% (active)
same,growth inhibition,[13]; [16],64%
same,growth inhibition,[13]; [17],90% (active)
same,growth inhibition,[13]; at 50.0 µM,50.1%
same,growth inhibition,[14]; at 1.2 µM,-2%
same,growth inhibition,[14]; at 3.7 µM,32%
same,growth inhibition,[14]; at 11.0 µM,56%
same,growth inhibition,[14]; at 33.0 µM,95% (active)
same,growth inhibition,[14]; at 100.0 µM,98% (active)
CNc1ccc2[nH]c3ccccc3c2c1,growth inhibition,[1]; at 1.2 µM,0%
same,growth inhibition,[1]; at 3.7 µM,0%
same,growth inhibition,[1]; at 11.0 µM,1%
same,growth inhibition,[1]; at 33.0 µM,-4%
same,growth inhibition,[1]; at 100.0 µM,28%
same,growth inhibition,[2]; at 1.2 µM,1%
same,growth inhibition,[2]; at 3.7 µM,-2%
same,growth inhibition,[2]; at 11.0 µM,-4%
same,growth inhibition,[2]; at 33.0 µM,26%
same,growth inhibition,[2]; at 100.0 µM,65%
same,growth inhibition,[4]; at 1.2 µM,-1%
same,growth inhibition,[4]; at 3.7 µM,-2%
same,growth inhibition,[4]; [16],7%
same,growth inhibition,[4]; at 11.0 µM,-2%
same,growth inhibition,[4]; at 33.0 µM,1%
same,growth inhibition,[4]; [17],25%
same,growth inhibition,[4]; at 50.0 µM,90% (active)
same,growth inhibition,[4]; at 100.0 µM,58%
same,growth inhibition,[5]; at 1.2 µM,-1%
same,growth inhibition,[5]; at 3.7 µM,1%
same,growth inhibition,[5]; [16],-1%
same,growth inhibition,[5]; at 11.0 µM,0%
same,growth inhibition,[5]; at 33.0 µM,1%
same,growth inhibition,[5]; [17],-5%
same,growth inhibition,[5]; at 50.0 µM,62.9%
same,growth inhibition,[5]; at 100.0 µM,59%
same,growth inhibition,[15]; at 1.2 µM,-3%
same,growth inhibition,[15]; at 3.7 µM,-5%
same,growth inhibition,[15]; at 11.0 µM,-3%
same,growth inhibition,[15]; at 33.0 µM,4%
same,growth inhibition,[15]; at 100.0 µM,80% (active)
same,growth inhibition,[6]; [16],-11%
same,growth inhibition,[6]; [17],13%
same,growth inhibition,[6]; at 50.0 µM,80.9% (active)
same,growth inhibition,[7]; at 1.2 µM,-6%
same,growth inhibition,[7]; at 3.7 µM,-7%
same,growth inhibition,[7]; at 11.0 µM,0%
same,growth inhibition,[7]; at 33.0 µM,-5%
same,growth inhibition,[7]; at 100.0 µM,52%
same,growth inhibition,[8]; [16],-14%
same,growth inhibition,[8]; [17],20%
same,growth inhibition,[8]; at 50.0 µM,15.2%
same,growth inhibition,[9]; at 1.2 µM,-4%
same,growth inhibition,[9]; at 3.7 µM,-7%
same,growth inhibition,[9]; [16],-11%
same,growth inhibition,[9]; at 11.0 µM,-8%
same,growth inhibition,[9]; at 33.0 µM,-10%
same,growth inhibition,[9]; [17],-4%
same,growth inhibition,[9]; at 50.0 µM,66.6%
same,growth inhibition,[9]; at 100.0 µM,54%
same,growth inhibition,[10]; at 1.2 µM,-1%
same,growth inhibition,[10]; at 3.7 µM,-1%
same,growth inhibition,[10]; at 11.0 µM,3%
same,growth inhibition,[10]; at 33.0 µM,5%
same,growth inhibition,[10]; at 100.0 µM,59%
same,growth inhibition,[11]; at 1.2 µM,3%
same,growth inhibition,[11]; at 3.7 µM,1%
same,growth inhibition,[11]; at 11.0 µM,0%
same,growth inhibition,[11]; at 33.0 µM,1%
same,growth inhibition,[11]; at 100.0 µM,65%
same,growth inhibition,[12]; at 1.2 µM,0%
same,growth inhibition,[12]; at 3.7 µM,4%
same,growth inhibition,[12]; at 11.0 µM,3%
same,growth inhibition,[12]; at 33.0 µM,11%
same,growth inhibition,[12]; at 100.0 µM,83% (active)
same,growth inhibition,[13]; [16],-20%
same,growth inhibition,[13]; [17],77% (active)
same,growth inhibition,[13]; at 50.0 µM,82.7% (active)
same,growth inhibition,[14]; at 1.2 µM,2%
same,growth inhibition,[14]; at 3.7 µM,0%
same,growth inhibition,[14]; at 11.0 µM,-11%
same,growth inhibition,[14]; at 33.0 µM,18%
same,growth inhibition,[14]; at 100.0 µM,85% (active)
